Assay outcomes as filed in PubChem.
esBAF inh = inhibitors of esBAF chromatin remodeling in mouse ES cells; 2% of 350,000 active; Bmi1-luciferase knock-in reporter, 24 h; 100% = twice the neutral-well signal; reporter increase, % at 12.5 µM; in the data active = activation above about 40%; inconclusive = no clear call, values can overlap the other calls;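 also: a rise in the Bmi1 reporter signal indicates esBAF inhibition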
MITF TRPM1 HTS = activators of MITF-driven TRPM1 promoter activity in SK-MEL-5 cells | SK-MEL-5 TRPM1-promoter luciferase, 24 h; % of positive control, neutral wells = 0 | activation, % at 12.5 µM | 0.75% of 300,000 active;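 active = mean activation of at least 80% with every replicate also reaching 80%; inconclusive = mean reaches 80% but some replicate falls short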
Wnt bcat act = activators of Wnt/beta-catenin signaling. Wnt/beta-catenin reporter cell assay, activator, plate reader. activation, % at 9.35 µM. 1.2% of 300,000 active. AID 743398; in the data active = activation above about 30%, passing the limit was not always enough; inconclusive = no clear call, values can overlap the other calls
FXN GAA850 act = frataxin GAA850 promoter activation | HEK293 lucGAA850 FXN promoter luciferase reporter, 24 h; percent of 10 µM SAHA response | activation, % at 6 µM | 0.56% of 360,000 active;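 active = activation above the average of all compounds screened plus 3 SD, cutoff fixed separately per campaign, cut at about 7.5% in these data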
Each line names hits and unclear results; the compound was inactive in the other large screens. Most compounds without a hit are left out; they make up all but 2.8% or so of the library.

COc1ccccc1C1CCN(C(=O)c2ccccc2)CC1	none
O=C(/C=C/c1cccs1)Nc1ccc(N2CCOCC2)c(S(=O)(=O)Nc2ccccc2Cl)c1	none (no result: esBAF inh)
COCC(=O)N(C)C[C@@H]1Oc2ncc(-c3ccc(C#N)cc3)cc2C(=O)N([C@H](C)CO)C[C@@H]1C	none (no result: MITF TRPM1 HTS, Wnt bcat act, FXN GAA850 act)
CO[C@H]1CN(C)C(=O)c2ccc(NC(=O)C3CC3)cc2OC[C@@H](C)N(C(=O)Cc2ccccn2)C[C@H]1C	none (no result: MITF TRPM1 HTS, Wnt bcat act, FXN GAA850 act)
COc1ccc(Nc2nc3ccccc3n3nnnc23)cc1	none (no result: Wnt bcat act)
COC(=O)c1ccc2nc(NC(=O)C3CCCCC3)sc2c1	none (no result: esBAF inh)
CCC(=O)NC(=S)Nc1ccc(NC(=O)c2ccc(Br)o2)cc1	esBAF inh 68.6
Cc1ccc(C)c(CSc2nnc(-c3cccnc3)o2)c1	none (no result: Wnt bcat act)
CCCC(=O)N1CCN(c2nc3ccc(Cl)cc3s2)CC1	esBAF inh 52.0
O=C(c1ccc(-c2ccccc2Cl)o1)N1CCN(S(=O)(=O)c2cccs2)CC1	MITF TRPM1 HTS 87 (no result: esBAF inh)
COCC#Cc1cnc2c(c1)C(=O)N([C@@H](C)CO)C[C@H](C)[C@H](CN(C)C(=O)C1CCCCC1)O2	none (no result: MITF TRPM1 HTS, Wnt bcat act, FXN GAA850 act)
C[C@@H]1CN([C@@H](C)CO)C(=O)c2ccccc2-c2ccccc2CO[C@H]1CN(C)C(=O)c1ccccc1	none (no result: MITF TRPM1 HTS, Wnt bcat act, FXN GAA850 act)
Cc1nc2ccc(NC(=O)N(C(C)C)C(C)C)cc2s1	esBAF inh 44 (no result: MITF TRPM1 HTS, Wnt bcat act)
CC(=O)Oc1ccc(C(=O)Nc2ccc(C3(C#N)CCCC3)cc2)cc1	esBAF inh 50.8 (no result: MITF TRPM1 HTS)
C[C@H](CO)N1C[C@H](C)[C@@H](CN(C)C(=O)C2CCCCC2)OCCCC[C@H](C)Oc2ccc(NC(=O)C3CCCCC3)cc2C1=O	none (no result: MITF TRPM1 HTS, Wnt bcat act, FXN GAA850 act)
COc1cc(OC)c2c(=O)cc(-c3ccccc3)oc2c1	Wnt bcat act 52
COc1ccc(OC(=O)c2cnn(-c3ccccc3)c2C)cc1	esBAF inh 67 (no result: Wnt bcat act)
COc1ccc(NC(=O)C2CCCN(c3ncccn3)C2)cc1 (stereo unspecified)	none
Cc1ccc(C(=O)NC2CCC(C)CC2)o1 (stereo unspecified)	esBAF inh 55
COC(=O)Nc1c(-c2ccccc2)nc2ccccn12	none (no result: Wnt bcat act)
CCOCCCNC(=O)c1cccc(OC2CCN(S(C)(=O)=O)CC2)c1	esBAF inh 67 (no result: MITF TRPM1 HTS)
Cc1cc(/C=N/NC(=O)c2ccoc2C)cc(C)c1O	esBAF inh 69 (no result: MITF TRPM1 HTS)
Cc1ccc(NC(=S)NC(=O)c2ccc(Br)o2)c(C)c1	MITF TRPM1 HTS 87.6 (no result: esBAF inh)
CC1(C)CC(=O)C(N=Nc2ccc(-c3ccccc3)cc2)=C(O)C1	MITF TRPM1 HTS 96.0 (no result: esBAF inh)
C[C@@H]1CN([C@@H](C)CO)C(=O)c2cccc(NC(=O)C3CC3)c2O[C@@H]1CN(C)S(=O)(=O)c1cn(C)cn1	none (no result: MITF TRPM1 HTS, Wnt bcat act, FXN GAA850 act)
Cc1cccc(C(=O)Oc2ccc(/C=N/O)cc2)c1	esBAF inh 75.8, MITF TRPM1 HTS 126.6
O=C1CN(c2nc(-c3cccnc3)nc3scc(-c4ccccc4)c23)CCN1	none (no result: esBAF inh)
CCCNC(=O)C[C@H]1CC[C@H]2[C@@H](COc3ccc(NC(=O)Cc4cccs4)cc3C(=O)N2C)O1	none (no result: MITF TRPM1 HTS, Wnt bcat act, FXN GAA850 act)
Cn1c(CNc2ccc(F)cc2)nc2ccccc21	esBAF inh 69 (no result: MITF TRPM1 HTS)
C[C@H](CO)N1C[C@H](C)[C@@H](CN(C)S(=O)(=O)c2cn(C)cn2)Oc2ccc(NC(=O)CCCCCC(=O)Nc3ccccc3N)cc2CC1=O	none (no result: MITF TRPM1 HTS, Wnt bcat act, FXN GAA850 act)
CN1CCN(C(=O)c2ccc(-c3cccs3)s2)CC1	Wnt bcat act 36.0 (no result: esBAF inh, MITF TRPM1 HTS)
COc1ccc(-c2cc(=O)c3c(O)cc(O)cc3o2)cc1	MITF TRPM1 HTS 112, Wnt bcat act 64
CNC[C@@H]1Oc2ncc(C#Cc3ccccc3F)cc2C(=O)N([C@@H](C)CO)C[C@@H]1C	none (no result: MITF TRPM1 HTS, Wnt bcat act, FXN GAA850 act)
CCC(=O)N(C)C[C@H]1Oc2ncc(-c3ccccc3C)cc2C(=O)N([C@@H](C)CO)C[C@H]1C	none (no result: MITF TRPM1 HTS, Wnt bcat act, FXN GAA850 act)
C[C@@H]1CN([C@@H](C)CO)C(=O)c2cc(NS(=O)(=O)c3ccccc3)ccc2O[C@@H](C)CCCCO[C@H]1CN(C)C	none (no result: MITF TRPM1 HTS, Wnt bcat act, FXN GAA850 act)
O=C(Nc1ccccc1Cl)C(=O)c1cn(CC(=O)N2CCOCC2)c2ccccc12	esBAF inh 52.1, MITF TRPM1 HTS 83.2, Wnt bcat act 38.8
C[C@H](CO)N1C[C@H](C)[C@@H](CN(C)C(=O)NC2CCCCC2)Oc2ccc(NC(=O)CCCN(C)C)cc2C1=O	none (no result: MITF TRPM1 HTS, Wnt bcat act, FXN GAA850 act)
COCC#Cc1cnc2c(c1)C(=O)N([C@@H](C)CO)C[C@@H](C)[C@@H](CN(C)C(=O)CCN1CCCCC1)O2	none (no result: MITF TRPM1 HTS, Wnt bcat act, FXN GAA850 act)
O=c1[nH]c(COc2ccc(Cl)cc2Cl)nc2ccccc12	esBAF inh 73
C=CCn1c(SCC(=O)Nc2ccc3c(c2)OCO3)nnc1-c1cc(Br)ccc1O	Wnt bcat act 47
